Screening data deposited in PubChem BioAssay by NMMLSC.
This is a sample that favours compounds with a hit; in the whole collection about 2.9% have one here.
B2AR ag: agonists of human beta-2 adrenergic receptor inducing internalization | P07550 | 340,000 tested, 0.43% active | Am2.2-beta2AR cells, FAP receptor internalization, flow cytometry | response, % (concentration not given with the values);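 active = response above a set limit, near 3 SD of response in nonfluorescent compounds, cut at about 42% in these data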
MEKK2 mut-MEK5: signal of MEK5 binding to mutant human MEKK2 PB1 domain | AID 1530 | 290,000 tested, 0.35% active | percent response, % at 10 µM | bead flow cytometry, Alexa488-MEK5 binding to MEKK2 mutant; in the data active = percent response above about 24%, passing the limit was not always enough
GRK2 aptamer HTS: inhibitors of human GRK2 displacing RNA aptamer | inhibition of aptamer binding, % at 10 µM | P25098 | 330,000 tested, 0.59% active | AID 488847 | bead flow cytometry, FAM-aptamer displacement from GRK2;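 active = inhibition of aptamer binding above 40%, roughly 3 SD of noise, on plates passing a quality check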;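 also: median bead fluorescence of bound FAM aptamer so fluorescent compounds give negative values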
Target sequence (P25098 whole entry, looked up): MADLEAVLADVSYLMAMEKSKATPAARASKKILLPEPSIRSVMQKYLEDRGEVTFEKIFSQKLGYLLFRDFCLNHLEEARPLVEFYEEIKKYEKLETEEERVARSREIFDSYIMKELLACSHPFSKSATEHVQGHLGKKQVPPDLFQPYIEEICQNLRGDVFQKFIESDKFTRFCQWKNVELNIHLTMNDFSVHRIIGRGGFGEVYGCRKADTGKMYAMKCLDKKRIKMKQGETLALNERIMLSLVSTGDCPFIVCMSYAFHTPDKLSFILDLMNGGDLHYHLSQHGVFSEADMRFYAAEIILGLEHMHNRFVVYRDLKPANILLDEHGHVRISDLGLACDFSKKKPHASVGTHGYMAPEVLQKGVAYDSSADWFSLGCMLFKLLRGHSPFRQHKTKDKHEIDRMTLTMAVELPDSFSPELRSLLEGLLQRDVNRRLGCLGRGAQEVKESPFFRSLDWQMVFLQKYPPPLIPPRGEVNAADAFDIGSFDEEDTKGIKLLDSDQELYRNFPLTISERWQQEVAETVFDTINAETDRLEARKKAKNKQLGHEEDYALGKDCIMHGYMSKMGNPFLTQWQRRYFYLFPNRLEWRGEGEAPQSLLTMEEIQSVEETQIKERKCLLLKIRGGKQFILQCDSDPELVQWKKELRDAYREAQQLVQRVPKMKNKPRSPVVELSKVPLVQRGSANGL
MEKK2wt PB1 HTS: raises or lowers MEK5 binding to wildtype human MEKK2 PB1 domain; 290,000 tested, 1.1% active; AID 1531; binding response (% of control), % at 10 µM; Q9Y2U5; bead flow cytometry, Alexa488-MEK5 binding to MEKK2 WT; actives lie on both sides; in the data active = binding response below about 67% or above about 130%
MEKK3 PB1 HTS: modulators (inhibitors or enhancers) of MEK5 binding to human MEKK3 PB1 domain; Q99759; AID 1529; binding response (% of control), % at 10 µM; 290,000 tested, 1.4% active; bead-based flow cytometry, Alexa488-MEK5 binding to MEKK3; actives lie on both sides; 0 = blocked by unlabeled MEK5, 100 = vehicle;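 active = binding response more than 3 SD above or below the average of its plate-row segment, actives on both sides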;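 also: Alexa488 bead fluorescence after subtracting the streptavidin-only scavenger bead signal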
Numbers stand for hits; i = inactive; nt = not tested or not shown; [ ] = dose if it differs, or a comment.

SMILES	B2AR ag	MEKK2 mut-MEK5	GRK2 aptamer HTS	MEKK2wt PB1 HTS	MEKK3 PB1 HTS
CCN1C(=O)[C@H]2[C@@H](c3ccc(-c4cccc(Cl)c4)c(OC)c3)N3CCCC[C@@]3(C(=O)OC)[C@H]2C1=O	i	nt	i	nt	nt
COc1ccc(C(=O)/C(=C\c2ccco2)N2C=CC=CC2=C(C#N)C#N)cc1	60	i	i	i	i
COc1ccc(C(=O)CC(c2ccccc2)S(=O)(=O)c2ccc(C)cc2)cc1 (configuration not stated)	nt	i	i	i	i
Cc1cccc(CS(=O)(=O)c2nnc([C@H](Cc3ccccc3)NC(=O)OC(C)(C)C)o2)c1	61	i	i	i	i
C=CCOc1cccc(C(=O)/C=C2/C(=O)Nc3ccccc32)c1	78	i	i	i	i
CCN1CCCC1CNC(=O)c1ccc2c(c1)NC(=O)/C(=C\c1ccc(C)cc1)S2 (configuration not stated)	i	43	i	194	i
COc1cc(S(=O)(=O)N(Cc2ccc(C)cc2)Cc2ccco2)ccc1-n1cnnn1	i	i	i	i	i
CC[n+]1c(/C=C/Nc2ccccc2)sc2ccccc21	i	i	i	i	i
CN(C)CCN(C(=O)c1ccc(C(=O)c2ccccc2)cc1)c1nc2cc3c(cc2s1)OCO3	i	i	i	140	i
O=C(NCCCN1CCN(Cc2ccccc2)CC1)C1CCN(c2nnc(-n3cccc3)s2)CC1	i	56	i	197	i
CC[n+]1ccccc1/C=C1\Sc2ccc(C)cc2N1C	i	i	i	i	i
CCCNC(=O)NC(=O)COc1c(F)c(F)cc(F)c1F	i	i	i	i	i
COc1cccc(/C=C2/Sc3ccc(C(=O)NCCCN4CCCC4)cc3NC2=O)c1	i	i	i	167	i
COc1cc(/C=N/N=C(/C(=O)c2ccccc2)c2ccccc2)cc(OC)c1O	i	i	i	i	135
CCN(CC)CCOc1ccc(/C(=C(\Cl)c2ccccc2)c2ccccc2)cc1	60	nt	i	nt	nt
O=c1cc(-c2ccc([N+](=O)[O-])cc2)nc2cc(-c3ccc(Cl)cc3)[nH]n12	nt	i	58	i	i
CC(C)(C)C(=O)NC(=S)NNC(=O)c1sc2ccccc2c1Cl	i	i	49	i	i
COCC(=O)N(c1ccccc1)C(C)C(=O)OC (configuration not stated)	i	i	i	i	i
CCOc1ccc(NC(=O)c2cccc(-n3cccc3)c2)cc1S(=O)(=O)N1CCOCC1	i	nt	43	nt	nt
C=CCN1C(=O)/C(=C2/Sc3ccccc3N2CC)SC1=S	i	i	i	i	i
Cc1[nH]c2ccc(C(=O)NCCN3CCCCCC3)cc2c1C	i	i	i	135	i
Cc1cc2cc(CNC(=O)COc3ccccc3)ccc2n1C	i	i	i	i	i
Cc1[nH]n(-c2ccc([N+](=O)[O-])cc2)c(=O)c1C=NCCN1CCN(C(=O)c2ccc(F)cc2)CC1	i	nt	i	nt	nt
CCOC(=O)c1c(C)n(C)c2ccc(OC)c(NC(=O)CN3CCN(C4CCCCC4)CC3)c12	i	i	i	i	i
COc1cc(OC)cc(C(=O)N[C@H](C(=O)OCC(=O)Nc2cccnc2Cl)C(C)C)c1	i	nt	i	nt	nt
SMILES	B2AR ag	MEKK2 mut-MEK5	GRK2 aptamer HTS	MEKK2wt PB1 HTS	MEKK3 PB1 HTS
O=c1oc(-c2ccccc2)cc(Cl)c1Cl	51	i	i	i	i
O=C1Nc2ccc(Br)cc2/C1=C/C(=O)c1ccccc1	i	nt	nt	nt	nt
COc1cccc(/C=N/Nc2nc3ccccc3n3cnnc23)c1O	109	i	i	i	i
CCCN(CCC)CCCNC(=S)Nc1ccc2nc(N3CCCC3)cc(C)c2c1	i	i	i	156	i
CCC1CCCCN1CCCNC(=O)c1ccc2c(c1)N(Cc1ccc(F)cc1)C(=O)c1ccccc1S2=O (configuration not stated)	i	i	i	147	i
O=C(CCn1c(=O)[nH]c2ccsc2c1=O)N1CC(=O)N(CCc2ccccc2)C(=O)C1	i	i	i	i	74[inhibitor]
COc1ccccc1/C=C1\SC(=S)N(CC(=O)NC2CCS(=O)(=O)C2)C1=O (configuration not stated)	i	i	i	i	i
CCN(c1ccccc1)S(=O)(=O)c1ccc(NC(=O)c2nc(S(C)(=O)=O)ncc2Cl)cc1	104	i	i	i	i
Brc1ccccc1OCCOCCOc1cccc2cccnc12	i	i	i	i	i
O=C(CSc1nc(=O)n(CCCN2CCOCC2)c2c1CCCC2)Nc1cccc(Cl)c1	i	nt	i	nt	nt
Cc1cccc(C)c1N/C=C/c1onc(C)c1[N+](=O)[O-]	i	i	i	i	i
Cc1ccc(S(=O)(=O)N[C@@H](Cc2ccccc2)C(=O)CCl)cc1	53	i	i	i	i
CCN(CC)CCN(C(=O)c1ccc(S(=O)(=O)N(CC)c2ccccc2)cc1)c1nc2c(OC)ccc(OC)c2s1	i	28	i	157	i
Cc1ccnc(NC(=O)C2CC(=O)N(c3ccc4c(c3)OCCO4)C2)c1 (configuration not stated)	i	i	i	i	i
CCNc1nc(CN2CCOCC2)nc2sc3c(c12)CCC3	i	i	i	i	i
CCc1nnc(NC(=O)CN2CCCC(C)C2)s1 (configuration not stated)	i	i	i	i	i
Cc1c(C)n(C)c2ccc(C(=O)NCCCN3CCCCC3)cc12	i	25	i	154	i
Cc1cc(C)cc(OC(=O)CS(=O)c2ccc(C(F)(F)F)cc2[N+](=O)[O-])c1 (configuration not stated)	52	i	i	i	i
Cc1nc(NC(=O)C2CCCC2)sc1Cc1ccc2c(c1)OCO2	i	i	i	i	i
COCc1cc(C)nc(SCc2ccc(Br)cc2)c1C#N	i	nt	i	nt	nt
Cc1c(C)n(C)c2ccc(C(=O)NCCCN3CCCC3)cc12	i	i	i	142	i
N#CCN1CCN(CC(=O)Nc2ccc(OCc3ccccc3)cc2)CC1	42	i	i	i	i
CS(=O)(=O)c1sc(C#N)c2c1C(=O)CC(c1ccccc1)C2 (configuration not stated)	106	i	i	i	i
COc1cc(NC(=O)C(c2ccccc2)c2ccccc2)c(C(=O)O)cc1OC	i	i	i	i	i
COc1cc(/C=C/C(=O)OCC(=O)NCc2ccco2)ccc1O	i	nt	i	nt	nt
CCC1CCCCN1CCCNC(=O)c1ccc2c(c1)c(C)c(C)n2CC (configuration not stated)	i	i	i	50	i
Cc1nnc(Sc2cc(NCCCO)c([N+](=O)[O-])c3nonc23)s1	43	i	nt	i	i
CCC1CCCCN1CCCNC(=O)c1cc2c(=O)oc3ccc(C)cc3c2s1 (configuration not stated)	i	i	i	153	i
